Among the data in the supplement of paper PMC6555819 are PBM binding z-score values, retold here.

For this assay, the system named is LXRb homodimer (NR concentration 270 nM). The experiment in a line: PBM binding z-score (relative to random genomic background probes); higher = stronger binding; sequences stand for … in GC…GCGATTGACAGCGTAGAATGAAGG
The essentials: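 Binding buffer was PBS pH 7.4 with 2% milk, 0.02% Triton X-100, 1 mM DTT, 0.2 mg/mL BSA and 0.4 mg/ml salmon testes DNA. In it, ligand-free nuclear receptor dimers were incubated 1 h on custom Agilent 4×180K protein-binding microarrays carrying double-stranded probes. Antibodies against each partner (one per run) detected binding, and z-scores were calculated against random background probes after regression normalization of scanned fluorescence.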
As for CCGACTGGGGCATAAGGTTACTATAAGCCAGCCC, the PBM binding z-score is -1.18.

In turn, CTCGAAAGGTCGGTTGAGGTGAGTACACGGATAA showed a PBM binding z-score of -0.0877.

In turn, AATACAGGGTCACTATGCCAGAGTAGGTACGAAT displayed a PBM binding z-score of 1.06.

As for TAGCCTAGGTCAGATCGGGCCTGTATACGCTATA, the PBM binding z-score is -0.0997.

TATACAGGGTCAAAGGCCAGGGTACGAATGTCGA gave a PBM binding z-score of 2.5.

TCTAGTTGGTCACGGAGGTCACACTCGACGGGTA returned a PBM binding z-score of 0.84.

Regarding AGTTAAAGTTCACTAGGTAACGTAAGATTCAGCT, the PBM binding z-score was determined as 1.1.

With CCTTACGGGTCACTGACAGGTTATACCATTTGGA, the PBM binding z-score was -0.46.

In the case of ACCGAAAGGTCGTGAGGTGAGTATACAGAAAGGC, the PBM binding z-score came to 0.134.

CGTCCAAGGTGAAGGTCAGTGAAAGAGACTCGAA registered a PBM binding z-score of -0.872.

The sequence ATCTCTAGGTAGGACTCAGTTCAGTGAAGAACGC showed a PBM binding z-score of 1.09.

With ACTATTAGTTGAGACGACGGCAACCGATAGGTTG, the PBM binding z-score is 0.14.

ATCACTAGGTAAGACTCAGTTCAGTGAAGAACGC had a PBM binding z-score of 0.239.

In turn, TCATATAGGTAAATGCTAGGTGTAAGTCCGATCT yielded a PBM binding z-score of -0.0969.

The sequence CTCGAAAGGTCGTGCTCAGGTGGGTATACCAAAC came in with a PBM binding z-score of 0.396.

On to AGAATGAGCTTATTAAGATCAGGGAATTGCGGTC, for which the PBM binding z-score was -0.756.

TCTCGGAGGACACGACAGGTCAGAGCTCGACATC gave a PBM binding z-score of -0.505.

Take TCTTGTAGATCAGGCAGGTTAAGAAAGCCTGAGT: the PBM binding z-score was -0.455.

On to GATACAGGGTCAGCTAGAGGCCAAAGTATGGAAA, for which the PBM binding z-score is -0.391.

For CCTATTAGTTGACCATAAGGGTAACCGAAGCTCG, the PBM binding z-score came to 0.958.

ATCTCTAGGTAAAGATAGTTCAGTGGATGCAAAT yielded a PBM binding z-score of 0.439.

With CAGCCTAGGTCAGTGCCAGTATAGGAGGAACGTT, the PBM binding z-score was -0.648.

In the case of CGAACTAGGTCATTGACAGGACAGAGAATAGTAA, the PBM binding z-score turned out to be 0.12.

As for CGCACGAGGGCATGAGTTGATAGCAAATGCCGAT, the PBM binding z-score is -0.764.

ACAGACAGGTGAGTGAAGATAACTCAGCTGGACG: the PBM binding z-score was -0.749.

For the sequence GCGACTGGGGCATCCGCAGGTTACCATAACTTAA, the PBM binding z-score was -0.515.

Turning to ACTAGCAGGCCAAGTGTGGGTCACTCAAACAAAG, the PBM binding z-score was -0.959.

GATACAGGGTCAAGGCGAGAGTACGCGTATTGAT showed a PBM binding z-score of 0.243.

For ACAGACAGGTGAGTAAAGGTAACTCAGCTGGACG, the PBM binding z-score is -0.506.

Turning to ACTAGTTGGTCAGCTGAGGTCACCCACAATTCGG, the PBM binding z-score was 0.552.

Regarding CCGAGTGGGGCAAGGTTACCATAACGCACAGCCA, the PBM binding z-score was -0.711.

CAAACTAGGTCAAGAGGTCAAAATCCGCTTCCCG: the PBM binding z-score was found to be 1.75.

Consider CCGACTTGGGCATAAGGTTACCATAAGCCAGCCC, for which the PBM binding z-score is -1.29.

The sequence CGTTACGGGTCACTGACAGGTTATAGCATTTGGA gave a PBM binding z-score of -0.201.

In turn, CGAGCTAGGTCATCCAGGACAGTGAATACATTGA returned a PBM binding z-score of 0.0673.

In turn, CCTAGTTGGTCAAGTTCACACACGCTATAGGTAC gave a PBM binding z-score of 0.695.

CGTCCAAGGTCATAGGAGGTCAGTGTAGACAGAT showed a PBM binding z-score of 1.28.

For CCTAGTTGGTCAGCAGGTCACACACCGGATATGA, the PBM binding z-score was found to be 0.372.

The sequence CGTCCAAGGCCAGCAGGTCAGTGAAAGCGACGTG came in with a PBM binding z-score of -1.05.

As to TCTATTATTTGATTAGGGCAACCGAAACAGCGGA, the PBM binding z-score worked out at 1.33.
